PNC inhibitor: blocks assembly of the perinucleolar compartment; actives 3.1% (n = 140,000); PC3M PTB-GFP, PNC prevalence imaging, 16 h; active compounds read low; activity change (PNC), negative = inhibition, % at 10 µM;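 active means readout at or below -70, meaning at least 70% loss of cells showing the perinucleolar compartment, a nuclear body marking cancer cells; inconclusive means readout between -30 and a set limit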
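PC3M cells stably expressing PTB-GFP, 750–1000 cells/well, treated 16 h at 37 °C with compound (23 nl of library stock), in duplicate. After paraformaldehyde fixation and Hoechst stain, imaged at 20x; PNC prevalence scored by image analysis.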
NPSR antagonist: antagonists of human neuropeptide S receptor cAMP signaling | Q6W5P4 | CHO-NPSR cells, cAMP TR-FRET, antagonist mode | Potency, µM (titrated, usually from 38.3 µM), hits mostly inhibitors | actives 1% (n = 220,000) | AID 1461; active means well fitted curve in the direction sought with a large enough effect; inconclusive means small, poorly fitted or top-dose-only effect, or another doubt; inactive means no such curve, though single readings can be large; an effect the other way counts as inactive or inconclusive; further: nearly all actives have a fitted effect of over 50% in size
IMPase inh: IMPase inhibition in cells. CHO-M1 cells, IP1 accumulation, HTRF TR-FRET ratio. inhibition (IP1 accumulation), % at 46.1 µM. 120,000 tested, under 10 active. AID 901; active means well fitted curve in the direction sought with a large enough effect in the signal ratio, not every such curve was filed as active; inconclusive means small, poorly fitted or top-dose-only effect, or a change in a side signal; inactive means no such curve, though single readings can be large or run the other way; the % refers to the signal ratio;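 further: cells stimulated with carbachol in lithium chloride buffer; higher means more IMPase inhibition seen as more IP1 and lower FRET ratio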
Target sequence (P97697 whole entry, looked up): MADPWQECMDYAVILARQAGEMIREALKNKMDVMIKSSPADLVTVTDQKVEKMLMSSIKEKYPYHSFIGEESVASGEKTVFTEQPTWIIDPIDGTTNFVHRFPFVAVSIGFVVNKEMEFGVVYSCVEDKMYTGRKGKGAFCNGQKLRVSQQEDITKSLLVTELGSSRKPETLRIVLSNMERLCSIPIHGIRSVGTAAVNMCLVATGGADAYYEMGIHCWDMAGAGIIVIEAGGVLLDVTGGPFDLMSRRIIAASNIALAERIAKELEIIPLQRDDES
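CHO-M1 cells (CHO stably expressing M1 receptor), compound up to 46 uM final, stimulated with carbachol (50 uM as added) in buffer with 50mM LiCl, pH 7.4, 30 min at 37C. Cytosolic IP1 read by TR-FRET; AC50 from Hill fits.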
ALDH1A1 inh-1: inhibitors of human aldehyde dehydrogenase 1A1; Purified ALDH1A1, NADH fluorescence, propionaldehyde substrate; actives 7.3% (n = 220,000); Potency, µM (doses to about 75.3 µM), most hits filed as inhibitors; P00352
IMPase Li cell: membrane-permeable IMPase blocker, potentiated with lithium; CHO-M1 cells, IP1 TR-FRET (IP-One), carbachol + lithium; actives 0.35% (n = 210,000); Potency, µM (titrated, usually from 59.4 µM), usual class: inhibitors; active means well fitted curve in the direction sought with a large enough effect; inconclusive means small, poorly fitted or top-dose-only effect, or another doubt; inactive means no such curve, though single readings can be large; an effect the other way counts as inactive or inconclusive;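 further: IP1 builds up when IMPase is blocked and the TR-FRET signal falls; nearly all actives have a fitted effect of over 50% in size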
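Lithium-sensitised IP1 accumulation assay; M1-expressing CHO cells treated 30 min at 37C with compound. Competitive antibody detection by time-resolved FRET followed a 10 min room-temperature lysis step.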
HPGD block: blocks human HPGD enzyme activity; AID 894; P15428; actives 4.3% (n = 150,000); Potency, µM, most hits filed as inhibitors; purified HPGD, NADH fluorescence kinetic, PGE2 substrate
Target sequence (P15428 whole entry, looked up): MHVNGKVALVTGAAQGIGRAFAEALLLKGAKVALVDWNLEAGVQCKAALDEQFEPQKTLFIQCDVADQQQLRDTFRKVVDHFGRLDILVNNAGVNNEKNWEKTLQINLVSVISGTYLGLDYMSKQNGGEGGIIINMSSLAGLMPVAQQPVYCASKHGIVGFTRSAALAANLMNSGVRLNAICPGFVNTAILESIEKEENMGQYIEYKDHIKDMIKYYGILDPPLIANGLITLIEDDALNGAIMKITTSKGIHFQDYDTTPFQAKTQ
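20 nM HPGD preincubated 15 min at room temperature with compound in 50 mM Tris-HCl pH 8, 0.01% Tween 20. Started with 1 mM NAD+ and 30 uM prostaglandin E2; NADH fluorescence (360/450 nm) read 5 times over 30-s intervals, last minus first.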
HPGD inh cf: confirmation of human HPGD inhibitors. shares compounds with HPGD block. recombinant HPGD, NADH fluorescence, PGE2 substrate. Potency, µM (doses to about 57.1 µM), hits mostly inhibitors. actives 90% (n = 90); calls by dose curve
ALDH1A1 inh-2: Blocks ALDH1A1 NADH production, follow-up | purified ALDH1A1, NADH fluorescence, propionaldehyde/NAD+ | actives 90% (n = 90) | shares compounds with ALDH1A1 inh-1 | Potency, µM (doses to about 57.1 µM), actives largely listed as inhibitors; calls by dose curve
A number is an active result; i = inactive; ? = inconclusive; nt = no result shown; ! = repeats disagree; [ ] = another dose, or the depositor's remark. In the library only some 11% were active in any assay of this set; here they are far more common. Unless noted, the call rests on the fitted dose curve; in most records, active means well fitted inhibition curve with a large enough effect (not every such curve was filed as active); inconclusive means small, poorly fitted or top-dose-only effect, or another doubt; inactive means no such curve, though single readings can be large or run the other way.

SMILES	PNC inhibitor	NPSR antagonist	IMPase inh	ALDH1A1 inh-1	IMPase Li cell	HPGD block	others
CCC12CCCN3CCC4(c5ccc(OC)c(O)c5N(C(C)=O)C4CC1)C32 (stereo unspecified)	nt	nt	i	i	i	i
COc1ccc(-c2nc3ccccc3n2OC(=O)N(C)C)cc1	i	?	i	i	i	i
Cc1ccc(CN2CCN(Cc3ccccc3)CC2)cc1	nt	i	nt	i	i	nt
COC(=O)C(O)(c1ccc(N(C)S(=O)(=O)c2ccccc2)cc1)C(F)(F)F (stereo unspecified)	i	i	i	i	i	i
CN1C(=O)C(Cc2ccsc2)C(=O)N(C)C1=O	i	i	i	13µM	i	i
CCC(C=C[C@@H]1OC(=O)C=C[C@H]1C)=C[C@H](C)CC=CC(C)=C[C@@H](C)C(=O)[C@@H](C)[C@H](O)[C@@H](C)CC(C)=CC(=O)O	nt	nt	nt	0.22µM	i	i	ALDH1A1 inh-2=1.1µM
O=C1C=CC(=O)C(Cl)=C1	nt	nt	nt	1.8µM	i	1µM
CCc1ccc(N2C(=O)NC(=O)/C(=C\c3cccn3CCOc3ccc(C(C)C)cc3)C2=O)cc1	i	i	nt	i	i	i
CC(C)NC(=O)Cn1cc(C(=O)c2ccccc2F)c2ccccc21	i	i	i	?	i	i
Cc1cccc(N2C(=O)NC(=O)/C(=C\c3cccn3-c3ccc(Cl)cc3)C2=O)c1	i	?	i	i	i	?
CCC[N+](=O)[O-]	nt	nt	nt	i	i	i
N=C(N)SCc1ccc(Cl)c2ccccc12 (tested in a mixture with another compound)	nt	nt	nt	i[13.5 µM]	i	4.5µM!
CN[C@@H](C)[C@H](O)c1ccccc1	nt	?	nt	0.5µM	i	0.79µM	HPGD inh cf=1.4µM;ALDH1A1 inh-2=0.45µM
O=C1NCN(c2ccccc2)C12CCNCC2	?	i	i	i	i	i
Cc1cc(C)c(C(=O)CN2CCOCC2)c(C)c1	i	i	i	10µM	i	i
CCOP(=O)(c1ccccc1)c1nc(-c2ccc(F)cc2)oc1N1CCCCC1 (stereo unspecified)	-87	?	i	i	i	i
C=CCN1C(=O)C2(C(C(=O)OCC)=C(N)Oc3ccccc32)c2c1c1ccccc1oc2=O (stereo unspecified)	i	i	i	0.398µM	i	i
CCCC1=C(C(=O)OCC)C2(C(=O)Nc3ccccc32)C(C#N)=C(N)O1 (stereo unspecified)	i	i	i	11.2µM	i	i
Cn1cc[n+](C)c1P(=S)(c1ccccc1)c1ccccc1	nt	5µM	nt	i	i	nt
NC1CCc2cc(O)c(O)cc2C1 (stereo unspecified)	nt	i	nt	7.9µM!	i	i
O=P1(Nc2ccc(F)cc2)COc2ccccc2OC1	i	i	i	i	i	1.1µM	HPGD inh cf=1µM
O=C(Cc1ccccc1)N1CCN(CC2CC3C=CC2C3)CC1 (stereo unspecified)	i	i	i	i	i	i
Cc1cccc(N2C(=O)/C(=C/c3ccc(CN(CCC#N)S(C)(=O)=O)o3)C(=O)NC2=S)c1	i	i	i	20µM	i	22.4µM
O=[N+]([O-])c1cc([As](=O)(O)O)ccc1O	nt	nt	i	i	i	i
CN1C(=O)C(Cc2cccs2)C(=O)N(C)C1=O	i	i	i	i	i	i
SMILES	PNC inhibitor	NPSR antagonist	IMPase inh	ALDH1A1 inh-1	IMPase Li cell	HPGD block	others
CCCCN1C(=O)/C(=C/c2ccc(N3CCCCCC3)cc2)C(=O)NC1=S	i	i	i	0.2µM	i	i
O=C1NC(=O)N(c2ccccc2)C(=O)/C1=C/c1ccc2c(c1)Cc1ccccc1-2	nt	i	nt	?	i	nt
CCCCCC1CC(CC#CCN2CCOCC2)C(=O)O1 (stereo unspecified)	?	i	i	6.3µM	i	i
O=C(Cc1ccc(Cl)c(Cl)c1)N1CCCCC1CN1CCCC1 (stereo unspecified)	nt	i	nt	i	i	i
C=CC(=O)OCCO	nt	nt	nt	i	i	i
CCCCCCn1c(O)c(C=NC2CCCCC2N)c(=O)[nH]c1=O (stereo unspecified)	?	i	i	i	i	i
OC(CNC1CCCCC1)C(F)(F)F (stereo unspecified)	nt	i	nt	i	i	nt
Cc1ccc(N2C(=O)NC(=O)/C(=C/c3ccc(OC(=O)c4cccs4)cc3)C2=O)cc1	i	i	i	?	i	28µM
O=Cc1cn(Cc2cccc(F)c2)c2ccccc12	i	i	nt	0.56µM	i	i
Cc1ccc(-n2sc3ccccc3c2=O)cc1	?	?	i	10µM	i	0.63µM	HPGD inh cf=0.56µM

Screening results: PubChem, National Center for Advancing Translational Sciences (NCATS)
